Assay outcomes from PubChem.
Rows were chosen to be rich in hits. Some 12% of all compounds tested hit in one or more screens of this group.
HP1b binding inh = HTS for Inhibitors of HP1-beta Chromodomain Interactions with Methylated Histone Tails; 0.56% of 390,000 active; Chromobox protein homolog 1 (Homo sapiens), P83916; Potency, µM (series often up to 114 µM), actives largely listed as inhibitors; AlphaScreen HP1-beta / biotin-H3K9me3 peptide binding; note: nearly all actives have a fitted effect of over 70% in size
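HP1-beta protein (50 nM final) preincubated 30 min at room temperature with biotinylated H3(1-18)K9me3 peptide (50 nM) in PBS pH 7.4, 0.01% Tween-20, then compound added for 30 min. AlphaScreen streptavidin donor/nickel chelate acceptor beads (10 ug/mL final), 30 min dark, luminescence read.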
BAZ2B block = qHTS Assay for Inhibitors of BAZ2B. Bromodomain adjacent to zinc finger domain protein 2B (Homo sapiens), Q9UIF8. AlphaScreen BAZ2B-H3K14Ac peptide displacement. Potency, µM (titrated, usually from 114 µM), hits mostly inhibitors. 4.4% of 360,000 active. AID 504333, 2011; note: nearly all actives have a fitted effect of over 60% in size
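AlphaScreen displacement: compounds (up to 110uM) incubated 30 min at room temperature with a preformed 50 nM BAZ2B/50 nM biotinylated H3K14Ac peptide complex in PBS pH 7.4 with Tween-20. Donor and acceptor beads at 10 ug/mL final added, 20 min light-protected before reading.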
JMJD2A Tudor = qHTS Assay for Inhibitors of JMJD2A-Tudor Domain. Lysine-specific demethylase 4A (Homo sapiens), O75164. AlphaScreen JMJD2A-Tudor / H3K4me3 peptide binding. Potency, µM (top dose mostly 114 µM), most hits filed as inhibitors. 4.4% of 390,000 active. AID 504339, 2011; note: nearly all actives have a fitted effect of over 50% in size
G9a block = qHTS Assay for Inhibitors of Histone Lysine Methyltransferase G9a; Histone-lysine N-methyltransferase EHMT2 (Homo sapiens), Q96KQ7; Potency, µM (titrated, usually from 102 µM), actives largely listed as inhibitors; 8.8% of 350,000 active; G9a H3K9 monomethylation, AlphaScreen, 2 h; note: nearly all actives have a fitted effect of over 75% in size
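Chemiluminescent proximity detection of H3K9 monomethylation, read after 10 min bead incubation in the dark. Reaction: 20 nM G9a, 500 nM biotin-H3K9 peptide, 20 uM SAM cofactor, 2 h, room temperature, following 15 min enzyme-compound preincubation.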
Sfp inh = qHTS Assay for Inhibitors of Bacillus subtilis Sfp phosphopantetheinyl transferase (PPTase) | 4'-phosphopantetheinyl transferase ffp (Bacillus subtilis), Q9F4F7 | Biochemical Sfp PPTase activity, qHTS | Potency, µM, actives largely listed as inhibitors | 3.5% of 310,000 active;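 note: the enzyme is Sfp with the accession as filed and its product quenches rhodamine fluorescence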
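Fluorescence-quenching assay: 15 nM Sfp-PPTase preincubated 15 min at room temperature with compound, then 5 uM rhodamine-CoA and 12.5 uM BHQ-2-labelled YbbR peptide added. Fluorescence (ex 525/em 598 nm) read at start and after 30 min; difference gives rate.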
PLK1 PBD block = qHTS for Inhibitors of PLK1-PDB (polo-like kinase 1 - polo-box domain): Primary Screen; Plk1 PBD binding of FITC phosphopeptide, fluorescence polarization; 2.8% of 360,000 active; Serine/threonine-protein kinase PLK1 (Homo sapiens), P53350; Potency, µM, hits mostly inhibitors; note: series mostly up to about 57 µM; nearly all actives have a fitted effect of over 65% in size
Target sequence (P53350 whole entry, looked up, the tested form may be a part): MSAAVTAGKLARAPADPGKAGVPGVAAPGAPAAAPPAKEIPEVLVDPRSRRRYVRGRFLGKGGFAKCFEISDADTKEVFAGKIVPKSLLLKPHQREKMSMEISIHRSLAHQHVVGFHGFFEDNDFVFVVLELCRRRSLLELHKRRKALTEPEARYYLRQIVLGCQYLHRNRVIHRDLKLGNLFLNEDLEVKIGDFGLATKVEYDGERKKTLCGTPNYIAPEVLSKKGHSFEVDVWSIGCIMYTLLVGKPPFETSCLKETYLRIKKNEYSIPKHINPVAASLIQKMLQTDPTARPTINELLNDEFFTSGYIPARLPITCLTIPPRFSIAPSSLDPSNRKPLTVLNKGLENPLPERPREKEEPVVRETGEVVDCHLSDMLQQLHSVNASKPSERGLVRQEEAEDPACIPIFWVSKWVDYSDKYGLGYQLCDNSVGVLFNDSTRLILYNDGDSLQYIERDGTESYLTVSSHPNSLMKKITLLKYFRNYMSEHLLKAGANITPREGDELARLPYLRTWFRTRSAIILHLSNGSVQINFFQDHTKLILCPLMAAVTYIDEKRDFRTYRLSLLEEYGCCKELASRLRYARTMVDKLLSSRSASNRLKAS
Hits are given with their value; – = inactive; ? = inconclusive; · = no result shown; [ ] = another dose, or the depositor's remark. Calls come from the whole dose curve; as a rule, active = well fitted curve in the direction sought with a large enough effect; inconclusive = small, poorly fitted or top-dose-only effect, or another doubt; inactive = no such curve, though single readings can be large; an effect the other way counts as inactive or inconclusive.

SMILES | HP1b binding inh | BAZ2B block | JMJD2A Tudor | G9a block | Sfp inh | PLK1 PBD block
COc1cc(-c2nc3sccn3c2Nc2c(C)cccc2C)ccc1O | ? | – | 56µM | – | · | ·
COc1ccc(NC(=O)CCS(=O)(=O)c2ccc3c(c2)CCN3C(C)=O)cc1 | – | – | – | · | – | –
CCn1c(CC(=O)Nc2cccc(OC)c2)nnc1SCC(=O)Nc1nccs1 | – | – | – | 56µM | – | –
CCOC(=O)c1[nH]cnc1C(=O)O | – | 20µM | 2µM | –[12.7 µM] | – | –
Cc1ccccc1C(=O)NC(=S)Nc1sc2c(c1C#N)CCCC2 | – | – | ? | ? | – | ?
O=c1[nH][nH]c2c1C(c1ccc(F)cc1)OC(CCc1ccccc1)C2 (stereo unspecified) | · | · | · | · | · | 11µM
COc1ccc(N2CC(C(=O)Nc3nnc(SCC(=O)NC4CCCC4)s3)CC2=O)cc1 (stereo unspecified) | – | – | ? | 32µM | ? | ?
Cc1c(NS(=O)(=O)c2cc(C(=O)NCCN(C)C)ccc2Cl)c(=O)n(-c2ccccc2)n1C | – | 79µM | ? | ? | – | –
COc1ccc(S(=O)(=O)N2CCCCCC2)cc1NC(=O)CN1C(=O)NC(C)(c2ccccc2)C1=O (stereo unspecified) | – | – | – | 16µM | · | –
CC(C)Cc1nnc(NC(=O)Cc2cccs2)s1 | – | 40µM | ? | 45µM | – | –
O=C(COc1ccc(Cl)cc1)N/N=C/c1cccc2cccnc12 | – | – | – | · | – | –
C=CCN(c1ccccc1)S(=O)(=O)c1cccc(C(=O)NC2CCN(Cc3ccccc3)CC2)c1 | – | – | – | 50µM | · | –
COC(=O)N1CCC2(CCCN(Cc3ccc(C#N)cc3)C2)CC1 | · | · | · | –[12.7 µM] | – | ·
CC1(C)N=C(c2ccc(F)cc2)C(=O)N1CC(=O)Nc1ccccc1Cl | – | – | – | – | · | ·
COCCNC(=O)c1cn(C(C)c2ccccc2F)nn1 (stereo unspecified) | – | – | – | –[12.7 µM] | – | –
Cc1ccc(CNC(=O)C2CCCN(c3nc4ccsc4c(=O)s3)C2)cc1 (stereo unspecified) | – | – | – | – | – | –
Nc1nc2ccccc2cc1C(=O)NCc1cccs1 | · | · | · | · | · | –
Cc1ccc(C2CC(=O)n3nc(-c4ccc(F)cc4)nc3S2)cc1 (stereo unspecified) | – | – | – | – | · | ·
COc1cccc(NC(=O)CSc2nnc(-c3cccc(OC(C)C)c3)n2N)c1 | – | – | 56µM | 25µM | – | ?
C=CCOC(=O)C1=C(C)OC(N)=C(C#N)C1c1c(C)nn(-c2ccccc2)c1Cl (stereo unspecified) | – | – | – | – | – | –
O=C1NC[C@H](CCCCN2C[C@H](Cc3ccc(O)cc3)N(CCc3ccccc3)C(=O)C2=O)N(CCc2ccc(O)cc2)C1=O | · | · | · | · | · | –
O=C(NC(=S)Nc1ccccc1[N+](=O)[O-])c1ccccc1 | ? | – | ? | 25µM | 28µM | –
C/C=C\C=C/C(=O)Nc1cccc(C2=NOC3(C2)C[C@H](C(N)=O)N(C(=O)c2ccc(OC)cc2)C3)c1 (stereo partly specified) | ? | – | ? | ? | 13µM | ?
CC1CCC2(CC1)NC(=S)N(C(C)(C)C)N2 (stereo unspecified) | – | – | ? | 7.1µM | 35µM | –
O=C(Nc1ccc2oc(-c3cccnc3)nc2c1)c1ccc(Br)cc1 | – | – | – | – | · | ·
SMILES | HP1b binding inh | BAZ2B block | JMJD2A Tudor | G9a block | Sfp inh | PLK1 PBD block
O=C(CSc1nnc(CNC(=O)c2ccccc2F)o1)c1ccccc1 | – | – | ? | 71µM | ? | ?
CCOc1cccc(CN2CCC(n3nccc3NC(=O)CCCc3ccccc3)CC2)c1 | – | – | ? | · | – | –
Cc1noc(C)c1-c1nccc(N(C)C)n1 | · | · | · | –[0.501 µM] | – | ·
Cc1ccc(OCC(=O)Nc2ccccc2N2CCCC2)c(C)c1 | – | 71µM | – | –[12.7 µM] | ? | –
CCc1nnc(NS(=O)(=O)c2ccc(Nc3ccc([N+](=O)[O-])c4nonc34)cc2)s1 | ? | 22µM | ? | 25µM | – | ?
C[C@H]1c2cccc(O)c2C(=O)C2C(=O)C3(O)C(=O)C(C(N)=O)C(=O)[C@@H](N(C)C)[C@@H]3[C@@H](O)[C@@H]21 (stereo partly specified) | – | · | 13µM | · | · | –
O=C(O)c1c(Cl)cccc1Cl | – | ? | – | –[0.501 µM] | · | –
COc1cc(NCCCCCCN)c2ncccc2c1OC | ? | · | 56µM | · | · | ?
Cc1occc1-c1nnc(SCC(=O)N(C)c2ccccc2)n1C | – | – | – | –[2.33 µM] | · | –
CC[n+]1c(/C=C/c2ccc(OC)c(OC)c2)ccc2ccccc21 | – | ? | ? | · | – | –
Cc1ccc(/C=N/n2nnnc2N)o1 | – | – | – | – | – | –
Cc1ccc(/C(O)=C2/C(=O)C(=O)OC2c2ccc(Cl)cc2)cc1 (stereo unspecified) | – | – | 79µM | ? | – | ?
CN(Cc1ccco1)c1ncnc2ccc(-c3ccc4c(c3)OCCO4)cc12 | · | – | · | –[12.7 µM] | · | ·
Cc1ccc2nc(-c3ccsc3)c(NC3CCCC3)n2c1 | – | – | – | – | – | –
COC(=O)c1cc(OC)c(OC)cc1NC(=S)Nc1cccc(C(C)=O)c1 | – | – | 22.4µM | 10µM | – | –
C=CCn1c(CCSCc2ccc(OC)c(C)c2)n[nH]c1=S | – | – | – | 2µM | – | –
O=[N+]([O-])/C(=C\Nc1ccc(F)cc1F)S(=O)(=O)c1ccccc1 | – | – | – | –[0.501 µM] | – | –
Cc1ccc2nc(N3CCN(c4ccccc4)CC3)c(C=O)c(=O)n2c1 | – | – | ? | –[12.7 µM] | – | –
O=C(NCCCNC(=O)c1cncc(O)c1)c1cncc(O)c1 | – | ? | –[11.4 µM] | 50µM | – | ?
CC(=O)N(C1CC(C)C(C#N)(C#N)C1(C#N)C#N)N(C)C (stereo unspecified) | – | – | – | 13µM | 10µM | 2.4µM
CCOC(=O)C1CCN(C/C=C/c2ccccc2)CC1 | – | ? | 79µM | 45µM | – | –
